The values below come from the supplement of paper PMC3484114.

± gives the standard deviation.

The test system of this assay is OVCAR-3-derived ovarian cancer stem-like cells (spheroids). The assay is described as follows: cell growth relative to untreated control; higher = more growth (less inhibition). Particulars: 2.29 µM; 96 h. Put shortly: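 After trypsin dissociation, OVCAR-3 spheroid-derived stem-like cells were placed in ultra-low attachment 96-well plates at 50,000 cells/mL in stem cell medium and preincubated for 24 h. Treatment at 2.29 uM followed for 96 h at 37°C, 5% CO2, with 4 replicate wells per compound. A 4 h TOX8 resazurin fluorescence read (ex 560/em 590 nm) gave viability, from which percent growth relative to untreated wells was derived after blank subtraction and Grubbs outlier removal.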
On to `COc1ccc2c(c1)C=C([N+](=O)[O-])C(C1OC(C)(C)OC1C1COC(C)(C)O1)O2` (configuration not stated), for which the cell growth amounted to 84.6 ± 23%.
For `COC(=O)[C@@]12OC[C@]34[C@H]([C@@H](O)[C@@H]1O)[C@@]1(C)CC(=O)C(O)=C(C)[C@@H]1C[C@H]3OC(=O)[C@H](OC(=O)C=C(C)C)[C@@H]24` the value was 18.5 ± 3.1%.
Consider `CON(C)C(=O)C1CCCO1` (configuration not stated), for which the cell growth came out at 79.4 ± 11%.
For `N#CC(=S)Nc1ccc(F)cc1` the value was 104 ± 19%.
For `COc1cc(C[C@H]2c3cc(OC)c(OC)cc3CCN2C)c(Oc2cc3c(cc2OC)-c2c(OC)c(OC)cc4c2[C@H](C3)N(C)CC4)cc1OC` the value was 77.8 ± 11%.
As for `CCCCCCCCCCCCCCCC[N+](C)(C)CCl`, the figure is 104 ± 17%.
`COC1OC(COCc2ccc(Cl)cc2)C(OCc2ccc(Cl)cc2)C1O` (configuration not stated): the cell growth came to 110 ± 26%.
As for `NC1(C(=O)O)CCCC1`, the figure is 84.9 ± 15%; as for `C=C1CC(COc2cc(=O)oc3ccccc23)(c2ccccc2)OC1=O` (configuration not stated), 76.3 ± 22%.
As for `Cc1ccc(S(=O)(=O)NC(=O)NC2=NC(C)(C)N(c3ccc(Cl)c(Cl)c3)C(N)=N2)cc1`, the figure is 84.1 ± 23%.
As for `CC(C)(C)C1CCC2(CC1)CCN(CCCN1CCOCC1)CC2`, the figure is 119 ± 12%; as for `Nc1ccc(N)c2c1C(=O)c1ccccc1C2=O`, 97.9 ± 12%.
The compound `Cc1cc(N(C)C)ccc1N=Nc1ccc2ncccc2c1` came in with a cell growth of 83.2 ± 6.3%.
Compound `CCOC(=O)Nc1cc2c(c(N)n1)N=C(c1ccccc1)CN2` yielded a cell growth of 89.9 ± 15%.
As for `COC1/C=C/OC2(C)Oc3c(C)c(O)c4c(c3C2=O)C(=O)C=C(NC(=O)/C(C)=C\C=C\C(C)C(OC=O)C(C)C(O)C(C)C(OC(C)=O)C1C)C4=O` (configuration not stated), the figure is 66.6 ± 67%.
As for `Clc1cc2nc[nH]c2cc1Cl`, the figure is 102 ± 31%; as for `CCN(CC)CCCC(C)NC(=O)c1ccc2c(c1)C(=O)c1ccccc1C2=O` (configuration not stated), 35.6 ± 15%.
